Assay results: PubChem BioAssay AID1159580 (chemical genetic matrix, 2015)
Among all 5,500 compounds or so, about 2,000 (36%) were called active. Another 18% or so got no clear call; they are omitted. Cut-off read from the data, not from the text of the source: active = normalized growth mostly below about 0.91 (no sharp cut-off); inconclusive = no clear call, values can overlap the other calls; inactive = mostly above about 0.92. The list shows a part of the results.

Assay: chemical genetic growth profiling, strain panel (AID 1159580);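 note: tested at 20 µM; growth read once vehicle control cultures reached saturation at 30 °C; 1 = growth at the plate median or of vehicle wells; lower values mean less growth of the strain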
Settings: S. cerevisiae deletion strains, growth OD

Measured: normalized growth

CC12C(=O)OC(=O)C1(C)C1CCC2O1 (stereo unspecified)
inactive: locus YAL040C, strain CLN3, stronger effect = lower value 0.905 | locus YCL061C, strain MRC1 (second series), stronger effect = lower value 0.975 | locus YER002W, strain NOP16, stronger effect = lower value 0.925 | locus YJR075W, strain HOC1, stronger effect = lower value 1.04 | locus YNL128W, strain TEP1, stronger effect = lower value 0.954 | locus YPL055C, strain LGE1, stronger effect = lower value 1.05 | locus YPL241C, strain CIN2, stronger effect = lower value 0.967
active: locus YNL175C, strain NOP13, stronger effect = lower value 0.887 | locus YNL197C, strain WHI3, stronger effect = lower value 0.879 | locus YNL224C, strain SQS1, stronger effect = lower value 0.911 | locus YOR083W, strain WHI5 (second series), stronger effect = lower value 0.85

N[C@@H](CCC(=O)N[C@@H](CCSC(CC(=O)O)C(=O)O)C(=O)NCC(=O)O)C(=O)O (stereo partly specified)
inactive: locus YAL021C, strain ccr4, stronger effect = lower value 0.991 | locus YAL026C, strain drs2, stronger effect = lower value 1 | locus YAL030W, strain snc1, stronger effect = lower value 0.992 | locus YBL061C, strain skt5, stronger effect = lower value 0.989 | locus YBR009C, strain hhf1, stronger effect = lower value 1.03 | locus YBR023C, strain chs3, stronger effect = lower value 0.987 | locus YBR171W, strain sec66, stronger effect = lower value 0.988 | locus YBR231C, strain swc5, stronger effect = lower value 0.993 | locus YBR279W, strain paf1, stronger effect = lower value 0.996 | locus YCL011C, strain gbp2, stronger effect = lower value 0.995 | locus YCL016C, strain dcc1, stronger effect = lower value 0.988 | locus YCL061C, strain MRC1, stronger effect = lower value 1 | locus YCL069W, strain vba3, stronger effect = lower value 0.997 | locus YCR088W, strain abp1, stronger effect = lower value 0.988 | locus YDL005C, strain med2, stronger effect = lower value 0.99 | locus YDL040C, strain nat1, stronger effect = lower value 0.997 | locus YDR001C, strain nth1, stronger effect = lower value 0.994 | locus YDR069C, strain doa4, stronger effect = lower value 0.987 | locus YDR137W, strain rgp1, stronger effect = lower value 0.987 | locus YDR159W, strain sac3, stronger effect = lower value 0.996 | locus YDR195W, strain ref2 0.97 | locus YDR297W, strain sur2, stronger effect = lower value 0.981 | locus YDR334W, strain swr1, stronger effect = lower value 1 | locus YDR335W, strain msn5, stronger effect = lower value 0.996 | locus YDR392W, strain spt3, stronger effect = lower value 1.01 | locus YEL003W, strain gim4, stronger effect = lower value 1.01 | locus YEL037C, strain rad23, stronger effect = lower value 0.994 | locus YEL061C, strain CIN8 (second series), stronger effect = lower value 0.998 | locus YER015W, strain faa2, stronger effect = lower value 0.993 | locus YER016W, strain bim1, stronger effect = lower value 0.978 | locus YER111C, strain swi4, stronger effect = lower value 0.998 | locus YER155C, strain BEM2 (second series), stronger effect = lower value 1.01 | locus YFR010W, strain ubp6, stronger effect = lower value 1.02 | locus YGL167C, strain pmr1, stronger effect = lower value 0.997 | locus YGL173C, strain kem1, stronger effect = lower value 1.01 | locus YGL227W, strain vid30, stronger effect = lower value 0.999 | locus YGL240W, strain doc1, stronger effect = lower value 0.999 | locus YGL253W, strain hxk2, stronger effect = lower value 0.991 | locus YHR013C, strain ard1, stronger effect = lower value 1 | locus YHR027C, strain rpn1, stronger effect = lower value 0.994 | locus YHR030C, strain SLT2, stronger effect = lower value 0.999 | locus YHR079C, strain IRE1, stronger effect = lower value 0.988 | locus YHR142W, strain chs7, stronger effect = lower value 1 | locus YJL092W, strain hpr5, stronger effect = lower value 1 | locus YJL095W, strain BCK1 (second series), stronger effect = lower value 1.02 | locus YJL095W, strain BCK1, stronger effect = lower value 1.01 | locus YJL115W, strain asf1, stronger effect = lower value 1.01 | locus YJL129C, strain trk1, stronger effect = lower value 0.99 | locus YJL154C, strain vps35, stronger effect = lower value 0.992 | locus YJL164C, strain tpk1, stronger effect = lower value 1.01 | locus YJL166W, strain qcr8, stronger effect = lower value 0.994 | locus YJL187C, strain SWE1, stronger effect = lower value 0.992 | locus YJR066W, strain TOR1, stronger effect = lower value 0.997 | locus YKL160W, strain elf1, stronger effect = lower value 0.984 | locus YKR026C, strain gcn3, stronger effect = lower value 0.993 | locus YKR091W, strain srl3, stronger effect = lower value 1 | locus YLL001W, strain dnm1, stronger effect = lower value 1.01 | locus YLL026W, stronger effect = lower value 1 | locus YLL041C, strain sdh2, stronger effect = lower value 1.01 | locus YLR027C, strain aat2, stronger effect = lower value 0.996 | locus YLR113W, strain HOG1, stronger effect = lower value 1 | locus YLR221C, strain rsa3, stronger effect = lower value 1.01 | locus YLR258W, strain gsy2, stronger effect = lower value 1.01 | locus YLR262C, strain YPT6 (second series), stronger effect = lower value 0.992 | locus YLR320W, strain mms22, stronger effect = lower value 1.01 | locus YLR342W, strain FKS1, stronger effect = lower value 0.99 | locus YLR357W, strain rsc2, stronger effect = lower value 0.996 | locus YLR370C, strain arc18, stronger effect = lower value 0.997 | locus YLR384C, strain iki3, stronger effect = lower value 0.964 | locus YML120C, strain ndi1, stronger effect = lower value 0.993 | locus YMR058W, strain fet3, stronger effect = lower value 0.991 | locus YMR125W, strain sto1, stronger effect = lower value 1.01 | locus YMR129W, stronger effect = lower value 0.99 | locus YMR205C, strain PFK2, stronger effect = lower value 1 | locus YMR231W, strain pep5, stronger effect = lower value 0.995 | locus YNL071W, strain lat1, stronger effect = lower value 1.01 | locus YNL183C, strain NPR1, stronger effect = lower value 0.937 | locus YNL209W, strain ssb2, stronger effect = lower value 0.981 | locus YNL248C, strain rpa49, stronger effect = lower value 1.02 | locus YNL322C, strain KRE1 (second series), stronger effect = lower value 0.979 | locus YNR049C, strain mso1, stronger effect = lower value 0.997 | locus YOR001W, strain rrp6, stronger effect = lower value 1.02 | locus YOR070C, strain gyp1, stronger effect = lower value 0.999 | locus YOR080W, strain dia2, stronger effect = lower value 0.982 | locus YOR083W, strain WHI5, stronger effect = lower value 0.985 | locus YOR106W, strain vam3, stronger effect = lower value 0.976 | locus YOR231W, strain MKK1, stronger effect = lower value 0.991 | locus YOR265W, strain rbl2, stronger effect = lower value 0.998 | locus YOR270C, strain vph1, stronger effect = lower value 1.07 | locus YOR290C, strain snf2, stronger effect = lower value 0.994 | locus YPL051W, strain arl3, stronger effect = lower value 1 | locus YPL078C, strain atp4, stronger effect = lower value 0.986 | locus YPL106C, strain sse1, stronger effect = lower value 0.971 | locus YPL240C, strain hsp82, stronger effect = lower value 1.01 | locus YPL256C, strain CLN2, stronger effect = lower value 0.988
